ABCB6 inh MLPCN: human ABCB6 transporter inhibition; K562-ABCB6 porphyrin accumulation, flow cytometry, 1 h; hits give low values; fluorescence ratio to DMSO, % at 10 µM; 0.19% of 360,000 active;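 active = fluorescence ratio to DMSO below 75%, the collection mean minus 3 SD; inconclusive = too few cells collected in the well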;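 note: signal is porphyrin accumulated inside mitochondria; 100% equals median channel fluorescence of DMSO control wells; lower ratio means ABCB6 inhibition with less porphyrin fluorescence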
Target sequence (Q9NP58 whole entry, looked up): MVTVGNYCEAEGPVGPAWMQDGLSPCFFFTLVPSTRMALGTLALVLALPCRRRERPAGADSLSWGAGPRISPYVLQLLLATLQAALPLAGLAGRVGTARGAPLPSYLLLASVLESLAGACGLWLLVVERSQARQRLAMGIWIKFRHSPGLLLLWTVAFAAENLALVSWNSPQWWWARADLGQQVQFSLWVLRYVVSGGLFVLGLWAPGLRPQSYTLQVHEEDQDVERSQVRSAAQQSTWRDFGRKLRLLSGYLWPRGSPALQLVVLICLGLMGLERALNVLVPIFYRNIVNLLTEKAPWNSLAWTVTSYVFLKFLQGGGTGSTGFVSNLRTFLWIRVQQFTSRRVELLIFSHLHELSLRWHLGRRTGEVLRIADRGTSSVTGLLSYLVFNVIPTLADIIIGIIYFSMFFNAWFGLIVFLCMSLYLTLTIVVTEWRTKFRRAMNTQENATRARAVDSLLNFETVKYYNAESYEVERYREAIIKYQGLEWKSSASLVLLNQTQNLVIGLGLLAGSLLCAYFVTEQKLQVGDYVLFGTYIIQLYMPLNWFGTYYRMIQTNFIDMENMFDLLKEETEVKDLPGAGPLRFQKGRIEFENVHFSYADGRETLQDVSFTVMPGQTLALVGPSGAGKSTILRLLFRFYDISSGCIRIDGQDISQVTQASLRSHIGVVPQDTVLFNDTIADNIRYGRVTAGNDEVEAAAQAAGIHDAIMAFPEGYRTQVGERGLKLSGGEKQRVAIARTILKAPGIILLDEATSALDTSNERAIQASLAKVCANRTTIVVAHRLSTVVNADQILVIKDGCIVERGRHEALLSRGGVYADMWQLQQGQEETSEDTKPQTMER
H9c2 protect: myocardial damage modulation in H9c2 cells; H9c2 cardiomyocytes, H2O2 injury protection, ATPLite, 2 h; protection from H2O2 cell death, % at 20 µM; 0.63% of 360,000 active;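 active = compounds giving at least 50% protection of heart cells from peroxide-induced death in the single-dose screen, raw or plate-pattern-corrected value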;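 note: 0% = DMSO wells with peroxide and 100% = DMSO wells without peroxide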
hiPSC survival: hiPSC single-cell survival enhancement. ATPlite luminescence; 100% = ROCK inhibitor wells, 0% = DMSO. survival enhancement, % at 20 µM. 0.044% of 360,000 active. AID 602274; in the data active = survival enhancement above about 18%;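 note: cells exposed to compounds for 16 hours before the ATP read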
Myeloid diff MLP: promotes myeloid progenitor differentiation | ER-HoxA9 myeloid progenitors, lysozyme-GFP differentiation, flow cytometry | AID 624256 | 1% of 360,000 active | calls only at 10 µM;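 active = normalized GFP-positive differentiation at or above the plate's own cutoff, the solvent-only control mean plus 3 SD; inconclusive = no clear call, values can overlap the other calls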;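 note: cells exposed to compound for four days before flow analysis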
beta cell repl: inducers of beta-cell replication in MIN6 cells. 0.29% of 330,000 active. proliferation, % at 10 µM. MIN6 cells proliferation, ATPlite luminescence, 48 h; cells starved in 0.2% serum; 100% = growth in 10% serum;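 active = compounds whose signal lies at least 3.5 SD above the mean of all wells on their plate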;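 note: 0% = DMSO-treated cells in low-serum medium and 100% = 10% serum control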
Active calls of the source: *; i = inactive; ? = inconclusive; / = not tested or not shown; + = active, no number; ! = a repeat was not active. Sampled rows, rich in hits. Any-hit rate of the full collection: about 2.2%.

SMILES	ABCB6 inh MLPCN	H9c2 protect	hiPSC survival	Myeloid diff MLP	beta cell repl
O=[N+]([O-])c1ccc(N2N=C(c3ccccc3)CC2c2ccccc2O)cc1 (configuration not stated)	206	-23	1	+	-5
CN(C(=O)Cn1nc(C(=O)O)c2ccccc2c1=O)C1(C#N)CCCCC1	98	57*	-1	i	-3
COc1ccc(S(=O)(=O)N(Cc2ccccc2)Cc2nc3ccccc3c(=O)[nH]2)cc1	95	13	-2	i	-2
CN=C1c2cc3cc(OC)ccc3n2CCN1C	101	-3	4	+	-1
CCOC(=O)Cn1c(=O)cnc2ccccc21	87	9	0	i	2
CC(C)Cn1c(N)c(C(=O)COC(=O)c2cc(-c3ccco3)nc3ccccc23)c(=O)n(C)c1=O	90	14	0	+	-6
COc1ccc(CC(N)c2csc(NC(=O)c3ccc(F)cc3)n2)cc1 (configuration not stated)	95	2	2	i	/
O=C(c1ccc(Cl)c(Cl)c1)N1CCC(=O)N(C(COCc2cccc(Cl)c2)Cc2ccccc2)CC1 (configuration not stated)	96	-6	1	+	-8
Cc1oc(-c2ccc(Cl)cc2)nc1CS(=O)CC(=O)NCCN1CCCCCC1 (configuration not stated)	97	10	0	i	-2
O=C(O)c1ccc(N=Cc2c(O)ccc3oc4c(c23)CCCC4)cc1	98	62*	0	i	-4
Cc1sc2nc(CSCC(=O)N(CCC#N)c3ccccc3)[nH]c(=O)c2c1C	109	64*	-1	i	-1
CN(C)CCCN1c2ccccc2Sc2ccccc21	99	50*	-3	i	-7
Nc1c(C(=O)NCC2CCCO2)c2nc3ccccc3nc2n1-c1ccccc1 (configuration not stated)	91	55*	2	i	-1
COc1ccc(C2CC(c3ccncc3)=NN2c2ccc(S(N)(=O)=O)cc2)cc1 (configuration not stated)	135	6	0	+	/
COc1cccc(C=NNc2nc3ccccc3s2)c1OC	97	-13	-1	i	/
Brc1ccc(CSc2ccc3nnc(-c4cccnc4)n3n2)cc1	89	68*	1	/	-3
NNC(=O)c1oc2nc(-c3ccco3)cc(-c3ccco3)c2c1N	115	33	0	i	-3
CCC(=O)NC1=C(Nc2ccc(N)cc2)C(=O)c2ccccc2C1=O	104	-17	-1	+	0
CCCOc1ccc(OC(=O)Cc2ccc(OC)c(S(=O)(=O)N3CCOCC3)c2)cc1	90	-1	0	+	-6
COc1cccc(C2C(C#N)=C(N)Oc3cc(C)[nH]c(=O)c32)c1OC (configuration not stated)	100	4	6	i	-1
O=C1CCCC(O)=C1N=Nc1c(Cl)cc(Cl)cc1Cl	99	-4	2	i	0
CCOC(=O)c1sc(C)c(C(N)=O)c1NC1=NCCCCC1	103	11	0	i	-3
O=C(O)c1ccccc1C(=O)NCC(O)COCC1CC=CCC1 (configuration not stated)	96	2	28*	i	-3
COc1ccc(C2/C(=C(/O)c3ccc(C)cc3)C(=O)C(=O)N2CC2CCCO2)cc1OC (configuration not stated)	99	2	4	i	-1
CCOC(=O)C1=C(Cc2ccc(OC)cc2)C(=O)c2ccccc2C1=O	513	-20	-3	+	/
SMILES	ABCB6 inh MLPCN	H9c2 protect	hiPSC survival	Myeloid diff MLP	beta cell repl
Cc1oc(-c2ccc(Cl)cc2)nc1CN1CCCC(C(=O)NCc2ccccn2)C1 (configuration not stated)	94	-3	5	i	0
O=C(N/N=C/c1cccs1)c1cc(C2CC2)nc2ccccc12	99	6	0	?	0
O=C(c1cccc(S(=O)(=O)NCc2ccccc2)c1)N1CCN(c2ccccc2)CC1	98	0	0	+	-3
CCOC(=O)CNS(=O)(=O)c1cc(-c2n[nH]c(=O)c3ccccc23)ccc1C	99	61*	1	i	/
Cc1ccc(-c2nc3ccc(Cl)cn3c2Cc2ccsc2)cc1	98	-2	-2	i	/
CC(=O)c1cccc(NC(=O)C(C)OC(=O)c2cc(=O)[nH]c3ccccc23)c1 (configuration not stated)	98	26	0	i	3
C(=N\Nc1nc2ccccc2[nH]1)/c1cccc2nccnc12	99	51*	-1	i	-6
C/C(=N\Nc1ccccc1Cl)c1ccc(-n2ccnc2)cc1	99	13	0	+	-7
Cc1ccc2cc(C#N)c(N3CCN(C(=O)c4cccs4)CC3)nc2c1	98	58*	0	i	-4
NS(=O)(=O)c1ccc(N2N=C(c3ccccc3)CC2c2ccccc2Br)cc1 (configuration not stated)	96	-11	-2	i	/
O=c1c(Cl)c(Cl)cnn1Cc1nnc(-c2ccccc2Br)o1	102	-21	26*	?	-5
COc1cc(Cl)c(S(=O)(=O)NCc2ccccn2)cc1Cl	99	7	-1	i	-2
CCOC(=O)c1ccc2[nH]c3c(c2c1)CCCC3	96	-10	0	i	-4
Cc1ccc(S(=O)(=O)NC2CCC(C(=O)O)CC2)cc1 (configuration not stated)	100	5	-1	+	-1
Cc1csc(SCc2nc3sc4c(c3c(=O)[nH]2)CCC4)n1	97	52*	-2	i	/
Cc1cc(C(=O)N/N=C/c2ccc(OC(=O)c3ccccc3Br)cc2)n[nH]1	95	11	-1	i	-1
CN(C)S(=O)(=O)n1cc(/C=C(\NC(=O)c2ccccc2F)C(=O)NCCN2CCOCC2)c2ccccc21	97	75*	-2	i	/
CC(OC(=O)Cn1[nH]c(=O)c2ccccc2c1=O)C(=O)Nc1ccc(F)cc1Cl (configuration not stated)	103	67*	0	i	0
Cc1nn(-c2ccccc2)c(C)c1-c1cc(C(=O)N/N=C/c2ccc(O)cc2)[nH]n1	102	56*	1	i	2
COc1cc(NC(=O)CCNC(=O)Cn2cnc3sc4c(c3c2=O)CCCC4)cc(OC)c1OC	86	-2	0	+	0
COc1ccc(NC(=O)N(C)C[C@@H]2OCc3cnnn3CCCC(=O)N([C@H](C)CO)C[C@H]2C)cc1	97	20	1	i	/
COc1ccc(C2c3c(ncn(CCCO)c3=N)Oc3ccc4ccccc4c32)cc1 (configuration not stated)	102	-5	0	i	-4
